Results filed as inconclusive are left out. Active and inactive are the calls of the source. Unless noted, calls come from the whole dose curve; as a rule, active = well fitted curve in the direction sought with a large enough effect in the repeat runs; inconclusive = weak or mixed curves; inactive = no such curve, though single readings can be large; an effect the other way counts as inactive or inconclusive.
What was measured:
[1] = qHTS assay to identify small molecule agonists of the peroxisome proliferator-activated receptor delta (PPARd) signaling pathway - cell viability counter screen (AID 743211); note: nearly all actives have a fitted effect of over 55% in size
Procedure, shortened: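 HEK293H PPARd-bla, 3000 cells/well; 5 h preincubation 37C/5% CO2; cpd in DMSO, 17 h 37C; B/G FRET substrate 2 h RT; CellTiter-Glo 30 min RT, luminescence.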

[2] = qHTS assay to identify small molecule antagonists of the peroxisome proliferator-activated receptor delta (PPARd) signaling pathway - cell viability counter screen (AID 743213); note: nearly all actives have a fitted effect of over 50% in size
Procedure, shortened: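 Same-well viability: cells pre-incubated 5 h, dosed with compound plus 300 nM L165041, kept 17 h at 37 C, FRET substrate 2 h RT, then CellTiter-Glo 30 min RT and luminescence.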

[3] = qHTS assay to identify small molecule agonists of the farnesoid-X-receptor (FXR) signaling pathway - cell viability counter screen (AID 743218); note: nearly all actives have a fitted effect of over 45% in size; note: potency is the fitted concentration of half-maximal effect
Procedure, shortened: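 Readout: CellTiter-Glo luminescence, 30 min RT, multiplexed after the FXR-bla FRET reading. HEK 293T FXR-UAS-bla cells received compound 5 h post-plating and were incubated 16 h at 37 C.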

[4] = molecular target: Vitamin D3 receptor (Homo sapiens) (UniProt P11473); experiment: qHTS assay to identify small molecule agonists of the vitamin D receptor (VDR) signaling pathway (AID 743222; calls by dose curve)
Sequence of Vitamin D3 receptor (Homo sapiens) (P11473 whole entry, looked up): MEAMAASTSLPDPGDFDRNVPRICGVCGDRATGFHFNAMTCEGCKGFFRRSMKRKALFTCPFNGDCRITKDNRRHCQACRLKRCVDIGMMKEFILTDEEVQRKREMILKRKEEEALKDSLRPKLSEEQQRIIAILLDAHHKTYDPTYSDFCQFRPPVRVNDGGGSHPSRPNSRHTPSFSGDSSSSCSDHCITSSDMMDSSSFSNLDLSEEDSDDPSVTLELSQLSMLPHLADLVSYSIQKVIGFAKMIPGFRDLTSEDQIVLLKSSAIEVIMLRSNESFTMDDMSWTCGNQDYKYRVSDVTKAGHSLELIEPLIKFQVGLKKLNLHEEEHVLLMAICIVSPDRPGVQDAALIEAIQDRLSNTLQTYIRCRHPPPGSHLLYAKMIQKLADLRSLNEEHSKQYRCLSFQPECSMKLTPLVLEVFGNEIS
Procedure, shortened: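 Following 4 h attachment at 37C, VDR-bla cells (2,000 per well) received DMSO-dissolved compounds or controls. After 16 h incubation, LiveBLAzer B/G FRET substrate was added and fluorescence read 2 h later at room temperature.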

[5] = molecular target: Vitamin D3 receptor (Homo sapiens) (UniProt P11473); experiment: qHTS assay to identify small molecule antagonists of the vitamin D receptor (VDR) signaling pathway (AID 743223; active = well fitted inhibition curve with a large enough effect in the signal ratio in the repeat runs, not every such curve was filed as active; the % refers to the signal ratio)
Procedure, shortened: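 Antagonist mode uses 1alpha,25-dihydroxyvitamin D3 at 3 nM final as stimulus. VDR-bla cells receive compounds in DMSO, incubate 16 h at 37C, then a beta-lactamase FRET substrate for 2 h at room temperature before fluorescence measurement.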

[6] = qHTS assay to identify small molecule agonists of the vitamin D receptor (VDR) signaling pathway - cell viability counter screen (AID 743224); note: series mostly up to about 63 µM; nearly all actives have a fitted effect of over 50% in size
Procedure, shortened: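 In parallel with the bla FRET readout, cytotoxicity toward VDR-bla cells after 16 h compound exposure was assessed by CellTiter-Glo, with luminescence recorded after a 30 min room-temperature incubation.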

[7] = qHTS assay to identify small molecule antagonists of the vitamin D receptor (VDR) signaling pathway - cell viability counter screen (AID 743225); note: nearly all actives have a fitted effect of over 50% in size
Procedure, shortened: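 Read-out: CellTiter-Glo luminescence measured 30 min after reagent addition at room temperature. Cells were VDR-bla HEK 293T exposed 16 h at 37C, 5% CO2, to compound with 3 nM final calcitriol agonist.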

[8] = qHTS assay to identify small molecule agonists of the NFkB signaling pathway (AID 1159509; active = well fitted curve in the direction sought with a large enough effect in the signal ratio in the repeat runs, not every such curve was filed as active; the % refers to the signal ratio; note: series mostly up to about 61 µM)
Procedure, shortened: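 Beta-lactamase reporter assay run in quantitative high-throughput format on an NF-kB-responsive ME-180 line, with 5 hr compound treatment and a FRET-based blue/green fluorescence readout.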

[9] = qHTS assay to identify small molecule agonists of the NFkB signaling pathway - cell viability counter screen (AID 1159515; calls by dose curve; note: series mostly up to about 61 µM; nearly all actives have a fitted effect of over 55% in size)
Procedure, shortened: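 Plate 2,000 NFkB-bla ME-180 cells/well; incubate overnight. Add compounds, 5 hr at 37 C. Add FRET substrate, 1.5 hr RT. Add CellTiter-Glo, 30 min RT; read luminescence.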

[10] = qHTS assay to identify small molecule agonists of the endoplasmic reticulum stress response signaling pathway (AID 1159516; active = well fitted activation curve with a large enough effect in the signal ratio in the repeat runs, not every such curve was filed as active; the % refers to the signal ratio)
Procedure, shortened: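 Beta-lactamase expression from the ER stress response element in HeLa reporter cells is quantified with the LiveBLAzer B/G FRET substrate, read at 405 nm excitation after 2 hr at room temperature, following 5 hr compound treatment at 37 C.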

[11] = qHTS assay to identify small molecule agonists of the endoplasmic reticulum stress response signaling pathway - cell viability counter screen (AID 1159517; calls by dose curve; note: series mostly up to about 61 µM; nearly all actives have a fitted effect of over 50% in size)
Procedure, shortened: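 After overnight attachment, ESRE-bla HeLa cells were treated with Tox21 library compounds for 5 hr. CellTiter-Glo luminescence, read 30 min post-addition at room temperature, reported viability.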

[12] = qHTS assay to identify small molecule antagonists of the retinoid-related orphan receptor gamma (ROR-gamma) signaling pathway - cell viability counter screen (AID 1159520); note: nearly all actives have a fitted effect of over 50% in size
Procedure, shortened: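 Cytotoxicity was read from cellular ATP (CellTiter-Glo luminescence) after 16 hr at 37 C with 1 uM doxycycline induction. The inducer was added 2 hr after compound transfer to Tet-on ROR gamma CHO cells.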

[13] = molecular target: Nuclear receptor ROR-gamma (Homo sapiens) (UniProt P51449); experiment: qHTS assay to identify small molecule antagonists of the retinoid-related orphan receptor gamma (ROR-gamma) signaling pathway (AID 1159521; note: nearly all actives have a fitted effect of over 50% in size; note: potency is the fitted concentration of half-maximal effect)
Procedure, shortened: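 CHO Tet-on RORγ, RORE-luc reporter. Cpd 2 h pre-incubation, then dox hyclate 1 uM final, 16 h, 37 C/5% CO2. ONE-Glo luminescence; decrease = antagonist.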

[14] = qHTS assay to identify small molecule agonists of the AP-1 signaling pathway - cell viability counter screen (AID 1159525; calls by dose curve; note: nearly all actives have a fitted effect of over 55% in size)
Procedure, shortened: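 Intracellular ATP by Cell Titer Glo luminescence (30 min, RT) in the same ME-180 AP-1-bla wells after the 5 h compound exposure at 37 °C. Normalised to tetra n-octyl ammonium bromide and DMSO controls.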

[15] = qHTS assay to identify small molecule agonists of the AP-1 signaling pathway (AID 1159526; calls by dose curve; note: potency is the fitted concentration of half-maximal effect)
[16] = molecular target: Peroxisome proliferator-activated receptor delta (Homo sapiens) (UniProt Q03181); experiment: qHTS assay to identify small molecule antagonists of the peroxisome proliferator-activated receptor delta (PPARd) signaling pathway (AID 743215; active = well fitted inhibition curve with a large enough effect in the signal ratio in the repeat runs, not every such curve was filed as active; the % refers to the signal ratio;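 note: cells stimulated with agonist L165041 at 300 nM final during compound exposure; series mostly up to about 62 µM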)
Sequence of Peroxisome proliferator-activated receptor delta (Homo sapiens) (Q03181 whole entry, looked up): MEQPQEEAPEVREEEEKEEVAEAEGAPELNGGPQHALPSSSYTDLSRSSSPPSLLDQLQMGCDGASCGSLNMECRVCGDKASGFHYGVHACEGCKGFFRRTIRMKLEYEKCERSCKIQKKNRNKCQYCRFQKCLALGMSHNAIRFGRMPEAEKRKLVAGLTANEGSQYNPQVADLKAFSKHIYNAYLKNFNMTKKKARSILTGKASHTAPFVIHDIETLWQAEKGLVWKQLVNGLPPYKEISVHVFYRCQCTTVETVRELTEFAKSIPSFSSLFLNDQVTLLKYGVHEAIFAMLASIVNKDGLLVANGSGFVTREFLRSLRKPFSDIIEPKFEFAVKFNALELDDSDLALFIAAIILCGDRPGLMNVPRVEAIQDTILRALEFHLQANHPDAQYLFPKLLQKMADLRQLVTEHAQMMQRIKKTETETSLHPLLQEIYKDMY
Procedure, shortened: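 Fluorescence from cleaved LiveBLAzer B/G FRET substrate (2 h, room temperature) reports PPARd-driven beta-lactamase in HEK293H UAS-bla cells. Cells had been treated 17 h at 37 C with compound plus 300 nM final L165041.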

[17] = qHTS assay to identify small molecule antagonists of the farnesoid-X-receptor (FXR) signaling pathway - cell viability counter screen (AID 743221; active = well fitted cell-killing curve with a large enough effect in the repeat runs, not every such curve was filed as active; note: nearly all actives have a fitted effect of over 50% in size)
Procedure, shortened: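 Luminescence from CellTiter-Glo measures cytotoxicity in GeneBLAzer FXR-UAS-bla HEK 293T cells. Cells were exposed to compounds with 50 uM chenodeoxycholic acid (final) for 16 h at 37 C, in wells also used for the reporter readout.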

[18] = molecular target: Bile acid receptor (Homo sapiens) (UniProt Q96RI1); experiment: qHTS assay to identify small molecule antagonists of the farnesoid-X-receptor (FXR) signaling pathway (AID 743217; active = well fitted inhibition curve with a large enough effect in the signal ratio in the repeat runs, not every such curve was filed as active; the % refers to the signal ratio)
Sequence of Bile acid receptor (Homo sapiens) (Q96RI1 whole entry, looked up): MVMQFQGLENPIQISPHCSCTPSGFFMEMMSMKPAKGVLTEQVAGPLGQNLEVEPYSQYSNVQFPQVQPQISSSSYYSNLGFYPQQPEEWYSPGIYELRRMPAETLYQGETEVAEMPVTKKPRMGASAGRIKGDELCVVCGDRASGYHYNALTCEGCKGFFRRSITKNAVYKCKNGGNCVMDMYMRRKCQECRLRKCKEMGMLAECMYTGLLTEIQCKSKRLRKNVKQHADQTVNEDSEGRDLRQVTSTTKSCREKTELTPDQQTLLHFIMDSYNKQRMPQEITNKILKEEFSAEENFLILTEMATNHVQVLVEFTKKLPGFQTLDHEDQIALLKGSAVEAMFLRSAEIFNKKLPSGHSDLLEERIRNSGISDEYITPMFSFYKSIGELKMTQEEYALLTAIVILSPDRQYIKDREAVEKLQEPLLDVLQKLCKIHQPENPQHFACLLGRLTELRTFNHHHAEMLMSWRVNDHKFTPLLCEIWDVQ
Procedure, shortened: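 FRET fluorescence after 2 h room-temperature LiveBLAzer loading gives the readout. Prior step: FXR-bla HEK 293T cells, seeded and incubated 5 h, received test compounds plus 50 uM final CDCA for 16 h at 37 °C.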

[19] = molecular target: Bile acid receptor (Homo sapiens) (UniProt Q96RI1); experiment: qHTS assay to identify small molecule agonists of the farnesoid-X-receptor (FXR) signaling pathway (AID 743220; active = well fitted activation curve with a large enough effect in the signal ratio in the repeat runs, not every such curve was filed as active; the % refers to the signal ratio)
Procedure, shortened: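 FXR-UAS-bla HEK 293T cells carrying a UAS-driven beta-lactamase reporter were plated for 5 h at 37C/5% CO2, then exposed to DMSO-dissolved Tox21 10K compounds for 16 h at 37C. A LiveBLAzer B/G FRET substrate was loaded for 2 h at room temperature before fluorescence reading.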

[20] = molecular target: Peroxisome proliferator-activated receptor delta (Homo sapiens) (UniProt Q03181); experiment: qHTS assay to identify small molecule agonists of the peroxisome proliferator-activated receptor delta (PPARd) signaling pathway (AID 743212; calls by dose curve;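 note: HEK293H cells with PPARd UAS beta-lactamase reporter GeneBLAzer system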)
Procedure, shortened: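 Steps: seed PPARd-bla HEK293H cells; incubate 5 h, 37 C, 5% CO2; add compounds in DMSO; incubate, 37 C; add LiveBLAzer B/G FRET substrate; hold 2 h at room temperature; measure fluorescence.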

Measured: Potency

CC(O)CN (stereo unspecified)
not listed: [16] | [17] | [18] | [19] | [20]
inactive: all other assays above

Cc1c(Nc2ncccc2C(=O)O)cccc1C(F)(F)F
inactive: [1] | [6] | [7] | [8] | [9] | [10] | [11] | [12] | [13] | [14] | [15]

C/C(=C\C(C)CC(C)CC(C)C)C1CC(=O)OC1=O (stereo unspecified)
not listed: [5] | [17] | [18] | [19] | [20]
inactive: all other assays above

C=C[Si](OCC)(OCC)OCC
not listed: [7] | [16] | [18] | [19] | [20]
inactive: all other assays above

C[C@]12CCC(=O)C=C1[C@@H]1C[C@@H]1[C@H]1[C@@H]3[C@@H]4C[C@@H]4[C@@]4(CCC(=O)O4)[C@@]3(C)CC[C@@H]12
active: [13] 7.5 µM
not listed: [4] | [16] | [18] | [19] | [20]
inactive: all other assays above

O=C(O)c1c2ccccc2cc2ccccc12
active: [13] 13.6 µM | [15] 24.5 µM
not listed: [20]
inactive: all other assays above

CC(C)(Cc1c[nH]c2ccccc12)NCC(O)COc1ccccc1C#N (stereo unspecified)
not listed: [1] | [2] | [3] | [4] | [5] | [6] | [7] | [17]
inactive: all other assays above

Cc1nc2sccn2c(=O)c1CCN1CCC(=C(c2ccc(F)cc2)c2ccc(F)cc2)CC1
active: [3] 26.6 µM
not listed: [2] | [4] | [5] | [7] | [16] | [18] | [19]
inactive: all other assays above

CCCCCCCCCCCCSCCOCCO
not listed: [2] | [4] | [5] | [16] | [20]
inactive: all other assays above

CCCCCCCCCC(C)C=O (stereo unspecified)
not listed: [7] | [16] | [19] | [20]
inactive: all other assays above

CCN(CCCCOC(=O)c1ccc(OC)c(OC)c1)C(C)Cc1ccc(OC)cc1 (stereo unspecified)
not listed: [2] | [3] | [4] | [7] | [16] | [18] | [19] | [20]
inactive: all other assays above

C=CC(C)CCC=C(C)C (stereo unspecified)
not listed: [2] | [16] | [17] | [18] | [19]
inactive: all other assays above

C[C@H](N)C(=O)N[C@@H](C)C(=O)NC1[C@H]2CN(c3nc4c(cc3F)c(=O)c(C(=O)O)cn4-c3ccc(F)cc3F)C[C@@H]12 (stereo partly specified)
not listed: [2] | [16] | [18] | [19] | [20]
inactive: all other assays above

O=C1CCCN1CCO
not listed: [3] | [5] | [17] | [18] | [19] | [20]
inactive: all other assays above

Clc1nc2ccccc2nc1Cl
not listed: [6] | [17] | [18] | [19] | [20]
inactive: all other assays above

O=C(N[C@@H](Cc1ccccc1)[C@@H](O)C(=O)N1C[C@@H](O)[C@@H](O)C1)c1cc2cc(Cl)ccc2[nH]1
not listed: [2] | [16] | [18] | [19] | [20]
inactive: all other assays above

CO[C@@H]1[C@@H](O[C@@H]2O[C@H](C)[C@@H](O[C@H]3C[C@@](C)(O)[C@@H](O)[C@H](C)O3)[C@H](N(C)C)[C@H]2O)[C@@H](CC=O)C[C@@H](C)[C@@H](O[C@@H]2CC[C@H](N(C)C)[C@@H](C)O2)/C=C/C=C/C[C@@H](C)OC(=O)C[C@H]1OC(C)=O
not listed: [2] | [3] | [5] | [16] | [18] | [19] | [20]
inactive: all other assays above

S=c1[nH][nH]c(=S)s1
not listed: [1] | [5] | [18] | [19]
inactive: all other assays above

COc1cc(CNC(=O)CCCC/C=C/C(C)C)ccc1O
not listed: [4] | [18] | [20]
inactive: all other assays above

Nc1ccccc1Nc1ccccc1
not listed: [4] | [5] | [16] | [18] | [19] | [20]
inactive: all other assays above

O=C(O)COCC(=O)O
not listed: [7] | [16] | [19] | [20]
inactive: all other assays above

O=C(O)c1cc(C(=O)O)c(C(=O)O)cc1C(=O)O
not listed: [2] | [3] | [16] | [17] | [20]
inactive: all other assays above

O=C(C1CCCCC1)N1CC(=O)N2CCCc3ccccc3C2C1 (stereo unspecified)
not listed: [4] | [5] | [17] | [18] | [19] | [20]
inactive: all other assays above

Oc1ccc(CCNCCCCCCNCCc2ccccc2)cc1O
not listed: [1] | [4] | [6]
inactive: all other assays above

CC(=O)Nc1ccn(C2COC(COC(=O)c3ccccc3)O2)c(=O)n1 (stereo unspecified)
not listed: [3] | [5] | [16] | [17] | [18] | [19] | [20]
inactive: all other assays above

Cc1ccc(Cl)c(OCC(O)CNC(C)(C)C)c1 (stereo unspecified)
not listed: [2] | [6] | [14] | [15] | [18] | [19]
inactive: all other assays above

Cc1cccc(C)c1NC(=O)CN1CCCC1
not listed: [5] | [15] | [16] | [18] | [19] | [20]
inactive: all other assays above

O=Cc1ccc(Cl)c([N+](=O)[O-])c1
active: [13] 54.5 µM
not listed: [1] | [5] | [14] | [18]
inactive: all other assays above

From PubChem BioAssay (Tox21)
